From PubChem BioAssay
Rows were chosen to be rich in hits. Some 3.9% of all compounds tested hit in one or more screens of this group.
Anthrax LF inh2 = blocks Bacillus anthracis lethal factor protease; inhibition, % at 10 µM; P15917; AID 588501; multiplex microsphere protease cleavage assay, LF; actives 0.12% (n = 360,000); also: plate controls were buffer without enzyme for full effect and enzyme alone for no effect
Target sequence (P15917 whole entry, looked up): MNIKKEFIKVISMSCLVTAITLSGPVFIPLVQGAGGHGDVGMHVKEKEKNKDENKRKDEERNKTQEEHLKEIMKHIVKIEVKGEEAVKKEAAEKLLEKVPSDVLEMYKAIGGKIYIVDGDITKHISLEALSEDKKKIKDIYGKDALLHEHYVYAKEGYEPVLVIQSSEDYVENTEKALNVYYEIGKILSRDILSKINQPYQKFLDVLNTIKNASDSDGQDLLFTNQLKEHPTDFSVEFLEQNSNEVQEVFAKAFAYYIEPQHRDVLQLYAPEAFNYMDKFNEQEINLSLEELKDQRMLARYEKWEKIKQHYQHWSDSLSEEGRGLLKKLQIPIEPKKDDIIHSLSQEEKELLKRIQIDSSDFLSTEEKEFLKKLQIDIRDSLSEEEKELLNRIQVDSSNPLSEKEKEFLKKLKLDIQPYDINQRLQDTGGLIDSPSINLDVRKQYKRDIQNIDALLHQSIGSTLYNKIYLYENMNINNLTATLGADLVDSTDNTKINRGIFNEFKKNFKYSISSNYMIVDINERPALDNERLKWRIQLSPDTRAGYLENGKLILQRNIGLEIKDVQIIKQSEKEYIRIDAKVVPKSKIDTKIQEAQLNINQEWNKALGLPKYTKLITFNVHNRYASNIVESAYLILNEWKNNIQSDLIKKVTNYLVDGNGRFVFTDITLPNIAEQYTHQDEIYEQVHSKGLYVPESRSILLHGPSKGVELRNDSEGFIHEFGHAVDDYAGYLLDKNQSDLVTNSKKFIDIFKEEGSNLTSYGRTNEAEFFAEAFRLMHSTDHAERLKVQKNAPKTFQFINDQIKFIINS
BH1578 lux ind = quorum light induction in luxS cqsA deficient V. cholerae | actives 0.16% (n = 350,000) | V. cholerae BH1578 lux reporter, luminescence, 6 h | activation, % at 18.7 µM | AID 588436; in the data active = activation mostly above about 9.7%, no sharp cut-off; inconclusive = no clear call, values can overlap the other calls; inactive = mostly below about 3.7%
Bead autofluor = compound fluorescence in toxin protease inhibitor counterscreen; compound autofluorescence counterscreen, microsphere flow cytometry; active compounds read high; actives 3.1% (n = 360,000); fluorescence intensity (test concentration not listed); in the data active = fluorescence intensity above about 16000; inconclusive = no clear call, values can overlap the other calls
BoNT-A LC inh2 = inhibitors of Botulinum neurotoxin A light chain protease | multiplex microsphere protease substrate cleavage, flow cytometry | AID 588499 | actives 0.17% (n = 360,000) | inhibition, % at 10 µM; also: plate controls were buffer without enzyme for full effect and enzyme alone for no effect
BoNT-F LC inh = blocks Botulinum neurotoxin F light chain protease. Multiplex microsphere protease cleavage assay, flow cytometry. inhibition, % at 10 µM. actives 0.22% (n = 360,000); in the data active = inhibition above about 35%, passing the limit was not always enough; inconclusive = no clear call, values can overlap the other calls; also: plate controls were buffer without enzyme for full effect and enzyme alone for no effect
MazEF act = MazEF (E. coli) toxin RNase activation; P0AE70; activation, % at 20 µM; FAM/BHQ RNA-DNA oligo cleavage fluorescence, 5 h; actives 0.32% (n = 350,000); in the data active = activation above about 50%
Numbers without * were called inactive; i = inactive; u = inconclusive; x = not tested or not shown; + = active, no number. Rule as the data show it, unless noted: active = inhibition above about 30%; inconclusive = no clear call, values can overlap the other calls; inactive = below that.

SMILES	Anthrax LF inh2	BH1578 lux ind	Bead autofluor	BoNT-A LC inh2	BoNT-F LC inh	MazEF act
O=C(NCCc1ccccc1)c1cc(S(=O)(=O)N2CCCC2)ccc1F	-0.8	i	5354	0.7	-4.7	9.3
N#Cc1ccc2ccn(CC(=O)NC3CCCCC3)c2c1	-3.5	i	16380*	0.6	0.4	13.8
Cc1ccc(OC(C)C(=O)Nc2ccccc2C(=O)N2CCOCC2)cc1 (centres undefined)	2.5	7.7	6132	0.3	-1.3	-4.9
CCN(C(=O)COc1cc(=O)n(CC)c2ccccc12)c1cccc(Cl)c1	-2.1	-1.3	20694*	-0.6	-2.1	-7.2
CC(C)NCC(O)COc1cccc2ccccc12 (centres undefined)	x	-0.2	x	-0.5	x	1.8
CC(=O)NN1C(=O)c2ccc3c4c(ccc(c24)C1=O)C(=O)N(NC(C)=O)C3=O	x	2.3	x	x	x	69.4*
O=Cc1c(-c2ccccc2)cc2oc3ccccc3cc1-2	-2.8	0.7	3554	-2.6	5.1	13.5
CCCC(=O)C1=C(O)C(C(=O)OC)C(C)(C)CC1=Nc1ccc(C)cc1 (centres undefined)	-2.7	-0.3	3386	0.2	-9.8	-0.4
COc1ccc(NC(=O)CSc2nnnn2C2CCCC2)cc1S(=O)(=O)N1CCOCC1	-1.6	i	3809	0.2	1.1	6.3
Cc1ccc(SCC(=O)Nc2cc(C)on2)cc1	-5.5	-0.7	10411	0.0	-1.5	2.2
CCOc1ccc(C2c3cc(OC)c(OC)cc3CC(=O)N2c2ccccc2)cc1 (centres undefined)	-1.1	-1.7	20080*	4.8	7.4	6.4
N#Cc1nc(-c2ccco2)oc1NCCCN1CCOCC1	-9.4	-0.2	22603*	0.4	-0.4	0.5
Cc1ccc(C(=O)CCC2CCCCC2=O)cc1 (centres undefined)	-0.1	-1.3	19947*	u	-0.3	0.0
COc1cc(C(=O)N2CC(C)OC(C)C2)c([N+](=O)[O-])cc1OC (centres undefined)	4.3	-2.4	18981*	2.0	0.8	-6.8
COc1cc(OC)cc(C(=O)NC(=S)NCCc2ccccc2)c1	0.3	-0.2	22614*	2.9	3.4	-1.9
CC1(C)CC(=O)C2=C(C1)OC(N)=C(C#N)C21C(=O)N2CCCc3cccc1c32 (centres undefined)	-4.6	-0.2	16191*	0.9	0.6	1.9
CCOC(=O)C1=NNC(=O)C1	-9.0	5.9	3512	0.0	-3.7	3.5
CC(=O)NC(Cc1cc(C)ccc1C)C(=O)N1CCN(C(=O)c2ccc(Br)cc2)CC1 (centres undefined)	-1.7	-0.3	2462	-0.3	0.7	2.3
CC(C)CNC(=O)C(=O)N/N=C/c1cccs1	-0.7	-0.1	18172*	-5.4	-6.8	6.7
O=C(NCCN1CCN(c2ccccc2Cl)CC1)Nc1ccccc1	-8.4	i	3547	-2.1	-17.3	-2.9
O=C(c1ccc(F)c(S(=O)(=O)N2CCOCC2)c1)N1CCc2ccccc21	2.0	-1.9	5697	-0.7	4.8	-2.5
Cc1ccc(S(=O)(=O)N(CC(=O)N2CCC(C)CC2)c2cccc(C)c2)cc1	-10.5	i	20718*	1.3	-1.5	-0.9
COc1ccc(C2SCC(=O)Nc3c2c(C)nn3-c2ccccc2)cc1 (centres undefined)	0.7	-0.5	5052	-0.9	-9.6	2.9
O=C(CSCC(=O)N1CCOCC1)Nc1nc(-c2ccc3c(c2)OCO3)cs1	6.6	-0.1	4559	0.7	-0.6	2.2
O=C(CSc1nnc(-c2ccncc2)n1C1CC1)c1cccs1	-4.4	i	3631	0.4	-3.3	1.6
SMILES	Anthrax LF inh2	BH1578 lux ind	Bead autofluor	BoNT-A LC inh2	BoNT-F LC inh	MazEF act
COc1ccc(NC(=O)CC2C(=O)N(C)C(=S)N2Cc2ccco2)cc1 (centres undefined)	-0.9	-0.8	2468	-0.4	-7.8	1.9
CC(C)NC(=O)NC(=O)CSc1ncc(C(F)(F)F)cc1Cl	-0.2	i	22963*	-2.1	-3.1	1.2
O=C(NCc1ccc(F)cc1)c1cc(S(=O)(=O)N2CCOCC2)ccc1F	0.0	-0.7	21187*	u	7.1	6.5
Cn1c(/C=C/c2ccccc2)nc2ccccc21	-1.8	-0.3	4364	-0.4	3.4	0.3
CN1CCN(c2nc(N(C)C)oc(=O)c2C#N)CC1	-1.0	3.1	22716*	-0.6	1.1	6.5
COc1ccc(N2CCN(S(=O)(=O)c3cccc(C(F)(F)F)c3)CC2)cc1	-11.0	i	20076*	0.8	-4.4	-0.1
Cn1nc(C(F)(F)F)c(/C=N/OC(=O)c2ccccc2Cl)c1SCc1ccccc1Cl	-0.1	5.8	22148*	1.7	1.2	-2.9
COc1ccccc1C(CNC(=O)c1ccc(OCc2c(C)noc2C)cc1)N1CCCC1 (centres undefined)	-3.4	-2.5	15575	-6.1	-3.7	3.4
O=C1c2ccccc2/C(=C\C#Cc2ccccn2)N1c1ccccc1	9.0	-3.0	2979	1.7	1.5	-2.4
COc1ccccc1C(=O)NC(=S)/C=C1/N(C)c2ccccc2C1(C)C	24.6	-0.2	2973	49.2*	4.2	-8.1
O=C(CN1C(=O)CC(c2ccco2)Sc2ccccc21)Nc1ccccc1F (centres undefined)	-0.6	-0.2	5725	-0.1	-1.4	-5.1
CN(C)CCCNC(=O)c1ccccn1	0.9	i	16671*	-0.7	-4.3	7.6
CCN1CNC(=S)N(c2cc(C)ccc2C)C1	-5.9	i	21089*	u	-3.7	3.2
CCC(=O)Nc1sc2c(c1C(N)=O)CCC2	-5.9	i	23030*	1.3	0.3	-6.5
Cc1nc(SCc2c(F)cccc2Cl)n[nH]1	-3.1	-2.4	19718*	5.8	8.1	-0.4
CCOC(=O)N(C)c1ccc(C(O)(C(=O)OCC)C(F)(F)F)cc1 (centres undefined)	-1.2	-2.0	22785*	-1.1	-0.5	0.7
CC(=NO)C1CCC2C3CCC4=CC(=NO)CCC4(C)C3C(O)CC12C (centres undefined)	-2.3	16.7*	3046	-0.4	2.0	12.4
Cc1ccccc1NC(=S)NC(=O)CCc1ccccc1	4.2	i	19923*	-0.6	-2.6	3.1
CC1CCCN(c2nc3c(c(=O)n(C)c(=O)n3C)n2CCSc2nc3ccccc3s2)C1 (centres undefined)	-3.9	-5.6	20318*	0.9	0.6	6.7
N#CC1CC(c2ccccc2)Nc2cc(Cl)ccc2N1 (centres undefined)	-10.1	-8.3	3823	2.2	33.1	7.4
CCN(CC(=O)NCc1ccc(F)cc1)C(=O)C(C)Oc1cccc(Cl)c1 (centres undefined)	-1.0	-0.3	6086	-0.4	-1.4	-0.6
CCOC(=O)CSc1nc(N)c(C#N)c(CC(C)C)c1C#N	-1.5	i	21729*	u	0.8	-6.0
